According to PubChem BioAssay (NCI):
About 83,000 compounds went through this panel and 20% of them were active in at least one assay; those are over-represented in the sample as a whole.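 Results are percent growth after 48 hours of single-concentration exposure. 100 means growth as in untreated cells, lower positive values show inhibition; negative values down to -100 show cell death.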 Values without a mark were called inactive. The source made the active and inactive calls. The calls were made as follows: active = growth percent below 10; inactive = the rest.

Test system: MDA-MB-468 breast
Experiment: NCI-60 one-dose screen, 48 h (100 = growth as untreated, 0 = no growth, -100 = all killed)
Conditions: 10 µM unless noted

Q: How did the growth turn out when `CN(C)c1ccc(-c2nc(-c3ccccc3)c(-c3ccccc3)[nH]2)cc1` was run?
A: 114%

Q: With `CN(C)CCCn1c(=O)c2ccccc2c2ccccc21` as the molecule, how does the growth read?
A: 66%

Q: `CCCCCc1ccc(S(=O)(=O)Nc2cc(-c3csc(N)n3)ccc2OC)cc1` was tested. Which growth did it give?
A: 78.7%

Q: With `C=C1C(=O)O[C@H]2[C@H]1CC/C(COC(=O)c1cccnc1N)=C\CC[C@@]1(C)O[C@@H]21` as the molecule, how does the growth read?
A: 14.8%

Q: With `COc1ccc(C2CC(c3cccc(OC)c3)=NN2C(=O)c2cc(OC)c(OC)c(OC)c2)cc1` (stereo not given) as the molecule, how does the growth read?
A: 29.2%

Q: `CCOc1ccc2c(c1)/C(=C\C=C\C1CC(C)C3CC(OCC)CCC3N1CC)CC(C)N2CC` (stereo not given) was tested. Which growth did it give?
A: -37.3% (active)

Q: How did the growth turn out when `COc1ccc(-c2c(C)noc2-c2ccc(O)cc2O)cc1` was run?
A: 77.8%

Q: `O=NN(C(=O)NC1CCC(C(=O)O)CC1)C1CCC(C(=O)O)CC1` (stereo not given) was tested. Which growth did it give?
A: 96.1%

Q: How did the growth turn out when `c1ccc(-c2cccc(-c3ccccn3)n2)nc1` was run?
A: -15.6% (active)

Q: Which growth does the source give for `CN(CCO)c1ccc(N2Cc3ccccc3OC3=C2C(=O)c2c(O)ccc(O)c2C3=O)cn1` here?
A: -64.7% (active)

Q: With `CN(CCC#N)C(=O)Nc1ccccc1` as the molecule, how does the growth read?
A: 109%

Q: For `CN1CCN(c2ccc(Nc3nc(NCCCNS(=O)(=O)c4ccc(Cl)cc4)c4sccc4n3)cc2)CC1`, which growth is on record?
A: -47.7% (active)

Q: Which growth does the source give for `O=C(CSC(=S)N1CCCCC1)Nc1ccccc1` here?
A: 103%

Q: With `CC1=C(C)C(=O)OC([C@](C)(O)[C@]2(O)CC[C@@]3(O)[C@@H]4C[C@H]5O[C@]56CC=CC(=O)[C@]6(C)[C@H]4CC[C@]23COC(=O)c2ccc(C)o2)C1` (stereo not given in full) as the molecule, how does the growth read?
A: -55.6% (active)

Q: With `CCCCCCCCCCCCCCCC[n+]1cccc(C#N)c1` as the molecule, how does the growth read?
A: -27.5% (active)

Q: `CN1CCN(CCOc2ccc(-c3cnc4c(-c5ccc(F)cc5)cnn4c3)cc2)CC1` was tested. Which growth did it give?
A: 61.3%

Q: With `CCOC(=O)c1cc2c(n1Cc1ccccc1)-c1oncc1CCC2` as the molecule, how does the growth read?
A: 60.2%

Q: For `COc1ccc(-c2ccc(-c3ccc(C(=N)N)cc3)s2)cc1Cl`, which growth is on record?
A: -65% (active)

Q: `O=C(CSc1nnc(-c2ccc(Cl)cc2)o1)c1ccccc1` was tested. Which growth did it give?
A: 97.1%

Q: How did the growth turn out when `CCCc1ccnc(NS(=O)(=O)c2ccc(N)cc2)n1` was run?
A: 8.05% (active)

Q: Which growth does the source give for `COCCn1cc(-c2csc(-c3cn(C)c4ccc(Br)cc34)n2)c2cccnc21` here?
A: 54.8%

Q: With `NC(=O)Cc1nc(O)cc(=O)[nH]1` as the molecule, how does the growth read?
A: 111%

Q: For `COc1cc2c3c(cc4c5c(ccc4c3c1OC)OCO5)N(CCN(C)C)C2=O`, which growth is on record?
A: -48.8% (active)

Q: With `CC/C=C\C[C@H]1C/C=C2/C(=O)C(Cl)=C[C@@H]2C/C=C\CCCC(=O)O1` as the molecule, how does the growth read?
A: -69.2% (active)

Q: `Cc1ccc(CNc2ccc3nc(CCC4CCCCC4)[nH]c3c2)cc1` was tested. Which growth did it give?
A: -13.2% (active)

Q: `CC(Oc1ccc(Cl)cc1)c1ccccc1` (stereo not given) was tested. Which growth did it give?
A: 99.9%

Q: How did the growth turn out when `O=C1/C(=C/c2ccc(-c3ccc(Cl)cc3)o2)SC(=S)N1CCc1ccc(O)cc1` was run?
A: 87%

Q: `CCCCCCCCC(=O)OCCCC(CCC(CCC1CCCO1)OC(=O)CCCCCCCC)OC(=O)CCCCCCCC` (stereo not given) was tested. Which growth did it give?
A: 111%

Q: Which growth does the source give for `O=C(CS(=O)c1oc(-c2cccs2)nc1S(=O)(=O)c1ccc(Br)cc1)c1ccccc1` (stereo not given) here?
A: 101%

Q: How did the growth turn out when `O=c1[nH]c2ccccc2n1C1CCN(CCOc2ccccc2)CC1` was run?
A: 78.9%

Q: How did the growth turn out when `O=C(Nc1ccc(-c2nc(-c3cccc(O)c3)c(-c3ccnc(Br)c3)[nH]2)cc1)c1ccccc1` was run?
A: 7.45% (active)

Q: `CCC(C)(C)c1ccc(OCCCCCCN2CCNCC2)cc1` was tested. Which growth did it give?
A: -9.22% (active)

Q: How did the growth turn out when `O=Cc1[nH]c(Sc2ccccc2)c2ccccc12` was run?
A: 47.7%

Q: How did the growth turn out when `IC(I)I` was run?
A: 106%

Q: Which growth does the source give for `CCOC(=O)c1[nH]c(C#N)c(C(=O)OCC)c1C` here?
A: 105%

Q: With `COC1=CC(c2ccc[nH]2)=N/C1=C\c1[nH]c(C)c(C(=O)CCC(=O)Oc2ccc3c(c2)CCC2C3CC[C@]3(C)C(=O)CC[C@@H]23)c1C` (stereo not given in full) as the molecule, how does the growth read?
A: 76.3%

Q: With `COc1cc(/C=C/C(=O)Nc2ccc3c(c2)/C(=C\c2cccn2C)C(=O)N3)cc(OC)c1OC` as the molecule, how does the growth read?
A: 47.4%

Q: For `CN(C)CC/C=C1\c2ccccc2Sc2ccc(Cl)cc21`, which growth is on record?
A: 8.92% (active)

Q: With `CC(=O)OCCCCCCn1c2ccccc2c2c3c(c4c5ccccc5n(C)c4c21)C(=O)N(O)C3=O` as the molecule, how does the growth read?
A: 90.4%

Q: For `O=C(c1ccc(O)cc1)[C@@H]1[C@@H]2CCCN2[C@@]2(C(=O)N(C(=O)c3ccc(F)cc3)c3ccccc32)[C@H]1c1ccc(F)cc1`, which growth is on record?
A: 92.4%
